The target of one test is Albumin (Bos taurus) (UniProt P02769). Put plainly: compounds binding labelled BSA control protein – biochemical, small-molecule microarray, Alexa647 label, 635/667 nm fluorescence, artefact control for SMM control protein annotation, profiling panel (AID 1118).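 Also: score merges 667 nm emission intensity and signal-to-noise per printed compound spot.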 The settings on record: BSA-A647 binding, fluorescence 635 nm, higher = more signal.
Test [1] can be described thus: probe aXIP binding to arrayed compounds – biochemical, NeuroSMM set, 635/667 nm fluorescence, primary screen (AID 1119).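 Also: probe is the protein aXip251-270 applied at 1 µg/mL to compound-printed slides; binding of probe to printed compounds measured as 667 nm fluorescence plus signal to noise.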 The settings on record: small-molecule microarray, higher = more signal, called active from +8 up or from −8 down.
A short description of test [2]: probe aNOTCH3 binding on compound microarray – biochemical, small-molecule microarray, 635/667 nm fluorescence, primary screen (AID 1120).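 Also: probe is a biotin-tagged antibody raised against NOTCH3 rather than NOTCH3 protein; score merges spot fluorescence near 667 nm with spot signal to noise.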 The following applies: higher = more signal.
Test [3] can be described thus: probe aNOTCH2 binding on compound microarray – biochemical, small-molecule microarray, 635/667 nm fluorescence, primary screen (AID 1121).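 Also: score merges feature fluorescence read at 667 nm with its signal to noise.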 The settings on record: higher = more signal.
Test [4] concerns the target Carbonic anhydrase 2 (Homo sapiens) (UniProt P00918). Put plainly: compounds binding carbonic anhydrase 2 – biochemical, small-molecule microarray, Alexa647-labelled CAII, profiling panel (AID 1122). The settings on record: CAII-A647 binding fluorescence, higher = more signal.
Test [5] in a line: COS7 lysate on small-molecule microarray, probe aHis, 635 nm (AID 1123).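 Also: z-score combines 667nm fluorescence intensity with signal-to-noise per printed compound spot.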 The settings on record: COS7 cell lysate, fluorescence, higher = more signal.
Test [6] in a line: probe aLAP1 signal on lysate-treated microarray – cell lysate, small-molecule microarray, COS7 lysate, primary screen (AID 1124).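 Also: lysate comes from COS7 cells expressing LAP1 and is applied at 0.3 µg/mL; score merges spot fluorescence near 667 nm with signal-to-noise over triplicate slides.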 The settings on record: probe aLAP1, fluorescence, higher = more signal.
The subject of the next test is Sam68 (KHDRBS1). In words: compounds binding KHDRBS1 protein – biochemical, small-molecule microarray, 635 nm fluorescence, primary screen (AID 1125).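 Also: score merges 667 nm channel intensity with signal to noise over triplicate slides.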 The following applies: higher = more signal.
In test [7] the test system is Chordin-like protein 2 (CHRDL2). In words: compounds binding chordin-like 2 – biochemical, small-molecule microarray, 635 nm fluorescence, primary screen (AID 1126).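 Also: printed compound slides probed with Chrdl2 protein at 4 µg/mL for 1 h at 4 C; score merges 667 nm emission intensity with signal to noise over three replicate slides.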 The settings on record: fluorescence 635 nm, higher = more signal.
Test [8] addresses Concanavalin-A (Canavalia ensiformis) (UniProt P02866). In words: compounds binding concanavalin A lectin – biochemical, small-molecule microarray, Alexa647 label, 635 nm, artefact control for SMM control protein annotation, primary screen (AID 1127).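 Also: z combines 667 nm emission intensity with signal-to-noise across three replicate slides.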 The following applies: ConA-A647 binding fluorescence, higher = more signal.
The nature of test [9]: compounds binding Alexa647 anti-His antibody – biochemical, small-molecule microarray, 635 nm fluorescence, artefact control for SMM control protein annotation, primary screen (AID 1128).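 Also: score merges feature fluorescence with signal-to-noise for each printed compound spot.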 The following applies: higher = more signal.
The subject of test [10] is Human papillomavirus type 1a E7 protein (residues 1-88). Put plainly: HPV1a E7 small-molecule binders, primary screen, biochemical, small-molecule microarray, residues 1-88, 635 nm (AID 1129). The settings on record: small-molecule microarray binding, fluorescence 635 nm; higher = more signal.
In test [11] the target is Focal adhesion kinase 1 (Homo sapiens) (UniProt Q05397). In words: PTK2 protein binding on printed compound slides – biochemical, small-molecule microarray, 635/667 nm fluorescence, BSA, DTT, primary screen (AID 1130).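 Also: composite of spot emission at 667 nm and signal to noise over triplicate slides.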 The settings on record: 635 nm fluorescence, higher = more signal.
Chain of Focal adhesion kinase 1 (Homo sapiens) (Q05397 whole entry, looked up): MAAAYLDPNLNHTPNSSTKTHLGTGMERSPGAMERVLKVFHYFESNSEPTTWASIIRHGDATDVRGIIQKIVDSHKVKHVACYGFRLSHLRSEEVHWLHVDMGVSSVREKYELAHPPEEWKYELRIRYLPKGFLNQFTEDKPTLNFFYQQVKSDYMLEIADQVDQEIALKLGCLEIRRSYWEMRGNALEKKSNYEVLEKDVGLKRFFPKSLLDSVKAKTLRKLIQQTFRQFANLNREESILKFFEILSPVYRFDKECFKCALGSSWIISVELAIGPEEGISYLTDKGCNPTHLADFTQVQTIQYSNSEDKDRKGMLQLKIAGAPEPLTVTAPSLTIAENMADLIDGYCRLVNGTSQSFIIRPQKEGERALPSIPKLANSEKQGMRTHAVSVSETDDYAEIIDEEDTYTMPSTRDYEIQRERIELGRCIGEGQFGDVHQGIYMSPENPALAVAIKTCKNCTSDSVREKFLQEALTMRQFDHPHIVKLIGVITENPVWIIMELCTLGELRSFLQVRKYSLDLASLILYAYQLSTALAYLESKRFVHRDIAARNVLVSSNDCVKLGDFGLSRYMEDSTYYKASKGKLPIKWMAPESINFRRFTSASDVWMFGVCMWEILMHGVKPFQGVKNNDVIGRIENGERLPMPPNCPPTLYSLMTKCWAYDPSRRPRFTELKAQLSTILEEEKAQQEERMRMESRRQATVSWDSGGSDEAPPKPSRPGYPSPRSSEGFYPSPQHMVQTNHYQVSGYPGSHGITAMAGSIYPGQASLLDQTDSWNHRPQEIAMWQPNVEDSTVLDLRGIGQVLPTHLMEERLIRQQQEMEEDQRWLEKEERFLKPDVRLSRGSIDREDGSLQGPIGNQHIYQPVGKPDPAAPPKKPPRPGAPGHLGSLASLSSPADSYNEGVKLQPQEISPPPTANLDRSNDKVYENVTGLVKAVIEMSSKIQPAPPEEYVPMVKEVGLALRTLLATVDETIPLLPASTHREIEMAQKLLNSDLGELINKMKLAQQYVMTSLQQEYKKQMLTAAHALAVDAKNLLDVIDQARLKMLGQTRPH
In test [12] the test system is Fibrinogen (Alexa647-labelled). Put plainly: Alexa647-fibrinogen binding to printed small molecules – biochemical, small-molecule microarray, 635/667 nm fluorescence, artefact control for SMM control-protein annotation, profiling panel (AID 1131).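 Also: z-score merges 667 nm fluorescence with per-spot signal-to-noise over triplicate slides.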 The settings on record: fibrinogen-A647 binding fluorescence, higher = more signal.
Test [13] has as its target Follistatin (Homo sapiens) (UniProt P19883). Put plainly: FST protein binding to printed compounds – biochemical, small-molecule microarray, 635/667 nm fluorescence, primary screen (AID 1132). The settings on record: 635 nm fluorescence, higher = more signal.
Test [14] has as its target Fibroblast growth factor 2 (Homo sapiens) (UniProt P09038). In words: basic fibroblast growth factor binding to printed compounds – biochemical, small-molecule microarray, 635/667 nm fluorescence, primary screen (AID 1133). The following applies: FGF2, fluorescence 635/667, higher = more signal.
The nature of test [15]: JC-1 mitochondrial potential readout, lung cancer cells – cell-based, A549, JC-1 fluorescence, basal, 24 h, 100 nL, profiling panel (AID 1138).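 Also: A549 lung adenocarcinoma cells under basal conditions with no added stimulus; test concentration not given here.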 The following applies: higher = more signal.
A further test deals with Lefty1. Put plainly: Lefty1 protein binding to printed compounds – biochemical, small-molecule microarray, 635/667 nm fluorescence, primary screen (AID 1139). The settings on record: fluorescence 635/667, higher = more signal.
In test [16] the test system is wheat germ agglutinin (Triticum aestivum), Alexa647-labelled. In words: Alexa647-WGA lectin binding to printed small molecules – biochemical, small-molecule microarray, 635/667 nm fluorescence, artefact control for SMM control-protein annotation, profiling panel (AID 1140).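 Also: score merges 667 nm feature emission with signal to noise over triplicate slides.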 The following applies: WGA-A647 binding, 635 nm fluorescence, higher = more signal.
The target in test [17] is Luciferin 4-monooxygenase (Photinus pyralis) (UniProt P08659). In words: inhibition of purified Photinus pyralis luciferase – biochemical, luminescence, purified enzyme, 2006 set, primary screen (AID 1141).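 Also: cell-free assay with purified firefly luciferase at 100 ng per well in PBS; test concentration not given here.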 The following applies: purified firefly luciferase, SteadyGlo luminescence, 30 min; higher = more signal, called active from +8 up or from −8 down.
Chain of Luciferin 4-monooxygenase (Photinus pyralis) (P08659 whole entry, looked up): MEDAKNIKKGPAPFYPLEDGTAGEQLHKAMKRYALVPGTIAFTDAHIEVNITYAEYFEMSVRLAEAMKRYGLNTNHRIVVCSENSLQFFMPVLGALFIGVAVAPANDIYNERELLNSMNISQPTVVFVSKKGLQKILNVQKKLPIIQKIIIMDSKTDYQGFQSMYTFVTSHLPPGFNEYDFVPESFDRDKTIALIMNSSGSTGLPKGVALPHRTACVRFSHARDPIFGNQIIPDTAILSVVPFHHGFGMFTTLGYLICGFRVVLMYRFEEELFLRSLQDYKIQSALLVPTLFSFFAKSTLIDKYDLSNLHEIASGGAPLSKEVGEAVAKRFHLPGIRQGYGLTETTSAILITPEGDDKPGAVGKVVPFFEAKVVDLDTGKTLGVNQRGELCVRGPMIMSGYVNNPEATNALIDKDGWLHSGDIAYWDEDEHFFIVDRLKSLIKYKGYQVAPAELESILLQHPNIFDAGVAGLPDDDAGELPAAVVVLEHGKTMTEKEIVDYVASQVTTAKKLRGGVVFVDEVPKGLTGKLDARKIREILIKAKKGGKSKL

Activity calls are given as the source filed them.

Among the data in PubChem BioAssay are composite z-score, composite Z-score and z-score values, retold here.

Chain of Concanavalin-A (Canavalia ensiformis) (P02866 whole entry, looked up): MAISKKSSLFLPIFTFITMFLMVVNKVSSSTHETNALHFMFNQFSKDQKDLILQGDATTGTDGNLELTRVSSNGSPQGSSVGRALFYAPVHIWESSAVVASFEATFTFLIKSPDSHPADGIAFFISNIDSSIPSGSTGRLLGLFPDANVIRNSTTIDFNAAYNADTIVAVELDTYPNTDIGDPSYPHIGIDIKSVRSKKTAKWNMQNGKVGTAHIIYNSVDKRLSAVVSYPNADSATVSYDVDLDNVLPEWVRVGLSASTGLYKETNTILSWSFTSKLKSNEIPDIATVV
Chain of Albumin (Bos taurus) (P02769 whole entry, looked up): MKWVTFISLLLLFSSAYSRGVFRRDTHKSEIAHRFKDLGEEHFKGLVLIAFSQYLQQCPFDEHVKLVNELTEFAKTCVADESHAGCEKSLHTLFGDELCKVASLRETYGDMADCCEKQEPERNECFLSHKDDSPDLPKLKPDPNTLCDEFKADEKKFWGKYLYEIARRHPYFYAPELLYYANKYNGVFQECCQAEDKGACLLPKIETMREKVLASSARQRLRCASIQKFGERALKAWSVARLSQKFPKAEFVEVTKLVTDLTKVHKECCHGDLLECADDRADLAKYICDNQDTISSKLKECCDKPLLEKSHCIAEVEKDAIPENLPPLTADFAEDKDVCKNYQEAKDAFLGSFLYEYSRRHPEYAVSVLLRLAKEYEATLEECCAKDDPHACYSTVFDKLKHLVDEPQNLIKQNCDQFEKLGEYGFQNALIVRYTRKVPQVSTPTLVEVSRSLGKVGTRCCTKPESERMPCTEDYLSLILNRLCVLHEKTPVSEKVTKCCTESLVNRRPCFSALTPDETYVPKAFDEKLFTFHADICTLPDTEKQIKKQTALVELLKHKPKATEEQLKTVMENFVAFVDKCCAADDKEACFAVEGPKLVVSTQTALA
Chain of Fibroblast growth factor 2 (Homo sapiens) (P09038 whole entry, looked up): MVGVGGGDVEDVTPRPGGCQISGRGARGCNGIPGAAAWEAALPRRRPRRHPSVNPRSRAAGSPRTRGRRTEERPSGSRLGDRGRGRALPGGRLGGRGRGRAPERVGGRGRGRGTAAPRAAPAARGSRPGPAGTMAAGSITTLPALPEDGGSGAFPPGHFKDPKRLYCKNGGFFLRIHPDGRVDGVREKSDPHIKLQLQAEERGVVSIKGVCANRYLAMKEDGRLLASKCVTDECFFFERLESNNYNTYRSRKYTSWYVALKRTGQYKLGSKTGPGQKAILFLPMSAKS
Chain of Follistatin (Homo sapiens) (P19883 whole entry, looked up): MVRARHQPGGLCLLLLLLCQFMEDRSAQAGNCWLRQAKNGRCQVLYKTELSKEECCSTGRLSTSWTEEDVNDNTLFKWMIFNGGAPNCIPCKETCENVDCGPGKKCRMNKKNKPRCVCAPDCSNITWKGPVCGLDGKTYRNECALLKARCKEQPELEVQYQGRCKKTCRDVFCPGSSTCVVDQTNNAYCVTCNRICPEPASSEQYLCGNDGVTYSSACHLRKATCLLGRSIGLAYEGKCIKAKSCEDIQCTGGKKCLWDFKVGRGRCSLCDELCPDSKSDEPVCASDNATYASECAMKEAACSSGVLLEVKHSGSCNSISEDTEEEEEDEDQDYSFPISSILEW

Consider `CN1C(=O)C2C(C1=O)C1C=C(c3ccc(CO)cc3)C2C(C2CC2)N1C` (stereo not given), for which the composite z-score in the test with Albumin (Bos taurus) was 0.876; in [2] it was -0.0947; in test [3] it was -0.0859; in test [4], 0.431; in test [5], -0.415; in test [6], -0.0324. Besides, the composite z-score in the test on Sam68 (KHDRBS1) was 0.164; in [7], 0.0323; in test [8], 0.0875; in test [9], 0.958; in test [10], -0.164; in test [11], -0.324. For the same molecule, the composite z-score in [12] was -0.578; in test [13], -0.17; in test [14], -0.124; in the test with Lefty1, -0.617; in test [16] it was -0.0515. Further, in test [1], the composite Z-score is 0.111 (inactive). In addition, the z-score was -0.808 in [15] and 0.279 (inactive) in [17].
Consider `C=CC[C@@]1(C(=O)OC)N=C(c2ccc(OCCCO)cc2)O[C@@H]1c1ccccc1N=[N+]=[N-]`, for which the composite z-score with Albumin (Bos taurus) is -1.11; in [2], 0.477; in test [3] it was 0.12; in [4], 0.475; in test [5], 2.76; in test [6], 0.568. For the same molecule, the composite z-score in the test with Sam68 (KHDRBS1) came out at 1.29; in test [7] it was 1.33; in [8] it was 0.896; in test [9] it was 2.37; in test [10] it was 1.24; in test [11] it was 0.568. Also, the composite z-score in test [12] came out at 0.159; in test [13], 1.41; in [14] it was 1.66; in the test with Lefty1 it was 0.53; in test [16], 0.874. Besides, the composite Z-score in test [1] was 0.721 (inactive). For the same molecule, the results for the z-score in [15] and in [17] were 0.311 and -6.39 (inactive), respectively.
With `C=CCOC(=O)[C@@H]1[C@H]2C(=O)O[C@H](c3ccccc3)[C@H](c3ccccc3)N2[C@H](c2ccc(OCCOC(=O)[C@H]3C[C@H]4C(=O)NCC(=O)N4[C@H]3c3cccc(OCCO)c3)cc2)[C@@]12C(=O)Nc1ccc(I)cc12`, the composite z-score with Albumin (Bos taurus) was -0.735; in test [2], -0.006; in test [3], -0.06; in [4], 0.636; in [5], 1.96; in [6], 0.397. The composite z-score was found to be 1.3 in the test with Sam68 (KHDRBS1); 1.02 in test [7]; 1.19 in test [8]; 2.5 in [9]; 1.19 in [10]; 0.919 in test [11]. Also, the composite z-score in [12] was found to be 0.438; in [13], 1.38; in test [14], 1.64; in the test on Lefty1 it was 1.34; in test [16], 0.734. The composite Z-score in [1] is 0.614 (inactive). For the same molecule, the values for the z-score in test [15] and in [17] were -1.09 and -1.06 (inactive), respectively.
For the molecule `CCOc1cc(C(O)C2C=CC3C(=O)N(c4ccccc4)C(=O)C3N2Nc2ccccc2F)ccc1O` (stereo not given), the composite z-score with Albumin (Bos taurus) was determined as 0.799; in test [2], 0.533; in test [3], 0.433; in [4] it was 0.826; in test [5] it was 2.75; in [6], 0.0411. Besides, the composite z-score was 0.339 in the test on Sam68 (KHDRBS1); 0.0988 in [7]; 0.666 in [8]; 0.532 in test [9]; 0.316 in test [10]; -0.0063 in [11]. Further, the composite z-score in test [12] is -0.428; in test [13], 0.106; in [14], -0.107; in the test on Lefty1 it was -0.541; in [16] it was 0.886. For the same molecule, the composite Z-score in test [1] was -0.209 (inactive). The z-score was -0.638 in test [15] and -1.38 (inactive) in test [17].
Regarding `COc1ccc([Si](C)(C)[C@@H]2[C@@H](CC(=O)N(CCO)Cc3ccccc3)O[C@]3(C(=O)N(Cc4ccc(N5C(=O)c6cccc7cccc5c67)cc4)c4ccccc43)[C@H]2C)cc1`, the composite z-score with Albumin (Bos taurus) was -0.806; in test [2], 0.0496; in test [3], -0.126; in [4], 0.283; in test [5], 1.12; in test [6], 0.284. The composite z-score with Sam68 (KHDRBS1) came out at 0.956; in test [7], 0.307; in test [8] it was 1.12; in test [9], 2.39; in [10], 0.65; in [11] it was 0.369. Besides, the composite z-score came to 0.674 in test [12]; 0.552 in test [13]; 0.943 in [14]; 0.449 in the test on Lefty1; 0.934 in test [16]. For the same molecule, the composite Z-score in [1] was 0.267 (inactive). Also, the results for the z-score in test [15] and in test [17] were -0.216 and -0.389 (inactive), respectively.
